# Inconclusive results are not listed. Calls of active or inactive are those of the source. How the source made its calls: active means hit-call score of the fitted dose curve at least 0.9, where 1 is the maximum; inconclusive means response in the unintended direction; inactive means score below 0.9.
# Test system: NCBI gene 24521
# Test: NVS_IC_rKATPCh: NovaScreen (NVS) Ion Channel Assay for rat Potassium Channel, ATP-Sensitive (KATPCh) (AID 2283319)
# Method: NVS_IC_rKATPCh is a biochemical, single-readout assay that uses extracted gene-proteins from Rat cortical membranes in a tissue-based cell-free assay. Measurements were taken 2 hours after chemical dosing in a 48-well plate.NVS_IC_rKATPCh is one of one assay component(s) measured or calculated from the NVS_IC_rKATPCh assay. It is designed to make measurements of radioligand binding, a form of binding reporter, as detected with scintillation counting signals by Filter-based radiodetection technology.Data from the assay component NVS_IC_rKATPCh was analyzed into 1 assay endpoint. This assay endpoint, NVS_IC_rKATPCh, was analyzed in the positive analysis fitting direction relative to DMSO as the negative control and baseline of activity. Using a type of binding reporter, loss-of-signal activity can be used to understand changes in the binding as they relate to the gene Kcnj1. Furthermore, this assay endpoint can be referred to as a primary readout, because the performed assay has only produced 1 assay endpoint. To generalize the intended target to other relatable targets, this assay endpoint is annotated to the ion channel intended target family, where the subfamily is potassium channel. […]
smiles,measurement,value
CCOC1Oc2ccc(OS(C)(=O)=O)cc2C1(C)C (stereo unspecified),outcome,inactive
